Results on 6 compounds are retold here after PubChem BioAssay AID1645875 (National Center for Advancing Translational Sciences (NCATS), 2021).

Inconclusive results are not listed. The source made the active and inactive calls. Calls follow the shape of the dose curve; as a rule, active = well fitted inhibition curve with a large enough effect; inconclusive = small, poorly fitted or top-dose-only effect; inactive = no such curve, though single readings can be large or run the other way.

This assay concerns the target N-terminal Xaa-Pro-Lys N-methyltransferase 1 (Homo sapiens) (UniProt Q9BV86). The assay is described as follows: Orthogonal qHTS for Inhibitors of N-terminal methyltransferase 1 (NTMT1): ThioGlo Assay. The text has this:
Assay Submitter (PI): Rong Huang Ph.D. Purdue University, West Lafayette, IN 47907 The N-terminal methytransferase 1 is the first methyltransferase that methylates protein alpha-N-amines and plays an important role in regulating cell mitosis, chromatin interactions and DNA repair. It is observed to be over-expressed in various cancer patient tissues like malignant melanoma and colorectal cancer tissues. Knockdown of NTMT1 in cancer cells causes cell mitotic defects and enhances sensitivity to DNA damaging chemotherapeutics. […] These critical cellular processes in which NTMT1 is implicated, coupled with emerging links to cellular dysfunction, strengthen the inference that NTMT1 is a compelling novel anticancer target. Progress have been made in understanding the molecular properties of NTMT1 and the biological consequences of protein alpha-N-terminal methylation, but there are no specific small molecule probes available for NTMT1 to fully characterize its MTase activity. To address this unmet need, a panel of assay is created and established to enable quantitative high-throughput screening (qHTS) for novel, potent, and selective small molecule NTMT1 inhibitors. Two orthogonal qHTS that use different reagents (ThioGlo vs. MTaseGlo) are developed for primary robotic screening against the NCATS chemical library of more than 400,000 small molecules. Identified inhibitors are reacquired, validated, and further characterized. […] Early Translation Branch (ETB) National Center for Advancing Translational Sciences (NCATS) National Institute of Health (NIH)
Materials: NTMT1 enzyme, substrate SPKRIA, control peptide RCC1-6 is provided by the Huang laboratory. MTaseGlo Assay: PROTOCOL TABLE; SEQUENCE No. (e.g., 1, 2, 3, etc.); […] (e.g., Cells, Incubation, Reagent, etc.); VALUE; DESCRIPTION 1; Enzyme; 3 uL; Dispense enzyme mixture (final concentrations of 125 nM NTMT1) into Greiner 1536-well black / solid bottom assay plate (Greiner Bio One, Monroe, NC). 2; Compounds; 23 nL; Compounds (at various concentration) and 1uM final concentration of RCC1-6 (SPKRIA) control were transferred via a Kalypsys Pin Tool (Wako USA) equipped with a 1536-slotted pin array (Wako Automation, Richmond, VA). 3; Incubation; 1 min; Incubate at room temperature. 4; Substrate; 1 uL; Dispense 1 uL of substrate solution (100uM SAM, 10uM SAHH, 15uM ThioGlo3 final concentration) was added to the wells bringing the final assay volume to 4uL. The assay plate was covered with metal lids. 5; Detection; Fluorescence; Initial fluorescence readout (background signal) was detected using the ViewLux microplate imager with an excitation filter of 340 nm and 450 nm emission filter. 6; Incubation; 30 min; Assay plates were incubation at room temperature in the dark. 7; Detection; Fluorescence; Final fluorescence readout was detected using the ViewLux microplate imager with an excitation filter of 340 nm and 450 nm emission filter. The data was normalized to the background fluorescence.

Chain of N-terminal Xaa-Pro-Lys N-methyltransferase 1 (Homo sapiens) (Q9BV86 whole entry, looked up): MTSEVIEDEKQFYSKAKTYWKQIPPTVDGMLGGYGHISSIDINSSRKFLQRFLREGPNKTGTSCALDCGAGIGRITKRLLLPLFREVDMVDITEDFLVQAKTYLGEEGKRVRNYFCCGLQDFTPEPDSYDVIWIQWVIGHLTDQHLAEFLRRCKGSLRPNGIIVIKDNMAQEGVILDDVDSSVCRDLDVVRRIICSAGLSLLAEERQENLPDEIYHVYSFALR

Take `NC1CCc2cc(O)c(O)cc2C1` (stereo unspecified): the Potency was 10.9 µM (active).

Take `NC(=O)CI`: the Potency is 6.89 µM (active).

For `C[N+]1(C)C2CCC1CC(OC(=O)c1c[nH]c3ccccc13)C2` (stereo unspecified), the Potency was 1.94 µM (active).

`C[N+](C)(C)CC#CCN1CCCC1=O`: the Potency was 1.54 µM (active).

As to `CN[C@@H]1C[C@@H](c2ccc(Cl)c(Cl)c2)c2ccccc21`, the Potency entry is “inactive”.

In the case of `C[N+]1(C)CCN(c2ccccc2)CC1`, the Potency was 2.74 µM (active).
